Screens: PubChem, several laboratories
GALR2 antag = blocks the human galanin receptor 2; O43603; GALR2-expressing cells, antagonist mode; inhibition, % at 4 µM; 0.39% of 140,000 active; in the data active means inhibition above about 27%;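 further: cells stimulated with galanin 1-16 at roughly its EC80; 0% = agonist challenge control and 100% = basal control without agonist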
FAK blocker = inhibitors of human focal adhesion kinase | 0.84% of 97,000 active | Q05397 | inhibition, %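 (tested at 7 µM)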 | AID 727 | biochemical FAK kinase activity assay; in the data active means inhibition above about 19%;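 further: 0% = DMSO and 100% = reference compound high control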
S1P2 antag = antagonists of human S1P2 receptor | AID 736 | cell-based S1P2 antagonist assay, inhibition at 5 uM | inhibition, % at 5 µM | 0.21% of 97,000 active; in the data active means inhibition above about 45%;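 further: CRE beta-lactamase reporter cells expressing human S1P2 stimulated with S1P; 0% = agonist at EC80 alone and 100% = agonist plus reference antagonist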
SDO1 yeast rescue = compounds rescuing growth of sdo1-depleted yeast, bone marrow failure model; S. cerevisiae sdo1-depleted JHY4D growth rescue, OD600 30 h; hits give high values; pdr5 snq2 efflux-pump mutant strain; z-score at 10 µM; 0.21% of 140,000 active;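 active means z-score above 3 at both the 24 hr and the 30 hr optical density reads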;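 further: z-score against mean and SD of all compound wells on the same plate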
S1P2 agonist = S1P2 (human) receptor agonism; activation, % at 4.5 µM; 0.46% of 97,000 active; O95136; S1P2-expressing cell line, agonist reporter read-out; AID 729; in the data active means activation above about 16%;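 further: 0% = vehicle low control and 100% = maximal reference agonist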
GALR2 ag = agonists of human galanin receptor 2 (GALR2); 0.48% of 140,000 active; GALR2-expressing cells, agonist activation read-out; activation, % (concentration not given with the values); O43603; AID 803; in the data active means activation above about 5%, passing the limit was not always enough;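 further: 0% = vehicle buffer wells and 100% = reference agonist at full effect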
GALR2 ag confirm = confirmation of human galanin receptor 2 (GALR2) agonists | 10% of 460 active | activation, % at 5.6 µM | GALR2-expressing cells, agonist activation | shares compounds with GALR2 ag; in the data active means activation above about 8.4%;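 further: 0% = buffer-only vehicle wells and 100% = full reference agonist response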
BLA act counter = counter-screen for GALR2 agonists: beta-lactamase reporter activators; shares compounds with GALR2 ag; CHO NFAT-bla reporter, beta-lactamase FRET activation; activation, % at 5.6 µM; 10% of 460 active;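 active means activation above the screen-wide mean activation plus 3 SD, cut at about 8% in these data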;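 further: 0% = DMSO with PBS wells and 100% = thapsigargin positive control wells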
* hit, by the source's call; . = no result given. Rows were chosen to be rich in hits. Some 1.9% of all compounds tested hit in one or more screens of this group.

SMILES | GALR2 antag | FAK blocker | S1P2 antag | SDO1 yeast rescue | S1P2 agonist | GALR2 ag | GALR2 ag confirm | BLA act counter
Cc1ccc(S(=O)(=O)N2CCOCC2)cc1C(=O)NCc1cn2ccsc2n1 | 10 | 14 | -6 | 1.7 | -3 | -2 | . | .
CCCS(=O)(=O)c1snnc1C | -15 | -2 | -5 | 0.68 | -4 | 14* | -1 | 0
CC(=O)c1ccc2c3c(cccc13)C(=O)N(c1c(C)nn(C)c1C)C2=O | -2 | 2 | -9 | 0.35 | -3 | 20* | -1 | -1
CC1OC2(OC1C)C(=O)Nc1ccccc12 (stereo not given) | -4 | 1 | -10 | 0.29 | -4 | 24* | -1 | -3
COc1ccc(/C=N/NC(=O)c2cccc(OC(F)(F)C(F)F)c2)cc1O | 13 | . | . | 0.08 | . | -1 | . | .
COC(=O)Cn1c(=NC(=O)c2nc3ccccc3s2)sc2cc(S(C)(=O)=O)ccc21 | -16 | . | . | -0.34 | . | 39* | 0 | 2
Cc1ccc(C)c(OCCn2cc(/C=C(\C#N)C(=O)NCc3ccco3)c3ccccc32)c1 | -5 | . | . | 0.97 | . | 0 | . | .
Cc1ccc(/C=N/NC(=O)c2ccc(C(=O)N/N=C/c3ccc(C)s3)o2)s1 | 6 | 8 | 14 | 1.3 | -7 | 30* | 2 | 14*
COc1cccc(-c2cc(C(=O)NCCN3CCOCC3)no2)c1 | 2 | 1 | 27 | -0.65 | -7 | 0 | . | .
CCOC(=O)/C(=N/Nc1ccccc1)c1csc(Nc2ccccc2)n1 | -11 | -1 | -27 | 2 | -4 | 56* | -1 | -2
Cc1ccc(NC2=C/C(=N/S(=O)(=O)c3cccs3)c3ccccc3C2=O)cc1C | 4 | . | . | 1 | . | -1 | . | .
CC(C)Cn1c(N)c(C(=O)NCC2CCCO2)c2nc3ccccc3nc21 (stereo not given) | 0 | 17 | -31 | -0.99 | 14 | 12* | 2 | 3
CNC(=O)C1C(=S)NC(N)=C(C#N)C1c1ccccc1 (stereo not given) | 5 | -1 | -1 | 2 | -2 | -1 | . | .
CCC(CC)C(=O)NCCc1ccc(S(N)(=O)=O)cc1 | 2 | 1 | 2 | 1.1 | -4 | 10 | 0 | -1
COc1ccc(C2OC(=O)CC2C(=O)NC2CCCC(C)C2C)cc1OC (stereo not given) | -11 | -2 | 1 | 1 | -5 | -3 | . | .
Cc1cccc(NC(=O)/C(C#N)=C/c2cn(CC(=O)NCc3ccco3)c3ccccc23)c1 | -2 | . | . | -0.37 | . | 31* | 14* | 13*
Clc1ccc2ncc(-c3nnnn3-c3ccccc3)c(-c3ccccc3)c2c1 | -3 | -1 | -25 | -1.5 | -2 | -2 | . | .
O=C(COc1ccc(Cl)cc1)NNC(=O)C(=O)N1CCCCC1 | 0 | -4 | -11 | -0.46 | -2 | 29* | 0 | 0
Cc1nn(Cc2c(Cl)cccc2Cl)c(C)c1NC(=O)c1sc2ccccc2c1Cl | -4 | 0 | -12 | -2.1 | 0 | 12* | 6 | 0
Cc1ccc(NC(=O)C2C3CC4OC(=O)C2C4C3)cc1Cl (stereo not given) | 1 | 0 | -10 | 0.78 | -7 | 38* | 0 | 0
COc1ccc(-n2cnnc2SCCC#N)cc1 | -6 | -3 | 26 | 0.06 | -4 | 1 | . | .
Cc1ccc(S(=O)(=O)NC(=O)NCc2ccc3c(c2)OCO3)cc1 | -2 | -1 | 16 | 0.24 | -5 | 152* | 0 | -2
O=C(Nc1cc([N+](=O)[O-])ccc1F)C1CC1 | -3 | . | . | 1.7 | . | 1 | . | .
Cc1cc(N2C(=O)CCC2=O)ccc1NC(=O)c1cccs1 | 6 | 2 | -10 | 0.95 | -1 | 0 | . | .
CCOC(=O)/C(C#N)=C/c1ccc(OC)c(OC)c1 | -20 | 2 | -39 | 0.44 | -2 | 16* | -1 | -3
Cc1cccc(OCC(=O)NNC(=O)Nc2cccc(Cl)c2)c1C | -5 | 1 | -4 | -0.16 | -6 | 0 | . | .
C=CCNC(=O)c1c(N)n(-c2cccc(S(N)(=O)=O)c2)c2nc3ccccc3nc12 | -6 | 2 | 1 | 0.39 | 10 | 8 | 2 | 6
